Where a chain is given by its changes, count along the chain named. Over roughly 16,000 sequences, “ka relative to ugcaugu” has its median near 0.096; the highest 2% begin near 0.35. This is one part of a sample in which the highest values are shown more often than they occur.

Here are results for 20 molecules from PMC9911399, “Two distinct binding modes provide the RNA-binding protein RbFox with extraordinary sequence specificity”.

T1: RBFOX1 RRM RbFoxmut (Fox-RRM*) (Homo sapiens, UniProt Q9NWB1 109-208, R118D;E147R;N151S;E152T)
T1 sequence: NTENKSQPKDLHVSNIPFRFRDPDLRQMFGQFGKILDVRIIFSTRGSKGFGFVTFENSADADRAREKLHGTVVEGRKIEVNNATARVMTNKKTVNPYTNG

B1: UGCUUUG (DNA:RNA)
RNA: GGGAGACCGGAAUUCAGAUUGUCCUGCUUUGUUAAAUCCCGUCGUAGCCACCA
DNA 1: CAATCTGAATTCCGGTCTCCC
DNA 2: TGGTGGCTACGACGGGATT
B2: CUGAGUG (DNA:RNA)
RNA: B1 RNA with U25C, G26U, C27G, U28A, U29G
DNA 1: CAATCTGAATTCCGGTCTCCC
DNA 2: TGGTGGCTACGACGGGATT
B3: UCACCCA (DNA:RNA)
RNA: B1 RNA with G26C, C27A, U28C, U29C, U30C, G31A
DNA 1: CAATCTGAATTCCGGTCTCCC
DNA 2: TGGTGGCTACGACGGGATT
B4: UAGGGAC (DNA:RNA)
RNA: B1 RNA with G26A, C27G, U28G, U29G, U30A, G31C
DNA 1: CAATCTGAATTCCGGTCTCCC
DNA 2: TGGTGGCTACGACGGGATT
B5: AGGGUUG (DNA:RNA)
RNA: B1 RNA with U25A, C27G, U28G
DNA 1: CAATCTGAATTCCGGTCTCCC
DNA 2: TGGTGGCTACGACGGGATT
B6: GAGGAGG (DNA:RNA)
RNA: B1 RNA with U25G, G26A, C27G, U28G, U29A, U30G
DNA 1: CAATCTGAATTCCGGTCTCCC
DNA 2: TGGTGGCTACGACGGGATT
B7: CACCAGG (DNA:RNA)
RNA: B1 RNA with U25C, G26A, U28C, U29A, U30G
DNA 1: CAATCTGAATTCCGGTCTCCC
DNA 2: TGGTGGCTACGACGGGATT
B8: CCCCAGG (DNA:RNA)
RNA: B1 RNA with U25C, G26C, U28C, U29A, U30G
DNA 1: CAATCTGAATTCCGGTCTCCC
DNA 2: TGGTGGCTACGACGGGATT
B9: CAGGUUG (DNA:RNA)
RNA: B1 RNA with U25C, G26A, C27G, U28G
DNA 1: CAATCTGAATTCCGGTCTCCC
DNA 2: TGGTGGCTACGACGGGATT
B10: AGGGGGG (DNA:RNA)
RNA: B1 RNA with U25A, C27G, U28G, U29G, U30G
DNA 1: CAATCTGAATTCCGGTCTCCC
DNA 2: TGGTGGCTACGACGGGATT
B11: ACCGAGG (DNA:RNA)
RNA: B1 RNA with U25A, G26C, U28G, U29A, U30G
DNA 1: CAATCTGAATTCCGGTCTCCC
DNA 2: TGGTGGCTACGACGGGATT
B12: ACCAGGG (DNA:RNA)
RNA: B1 RNA with U25A, G26C, U28A, U29G, U30G
DNA 1: CAATCTGAATTCCGGTCTCCC
DNA 2: TGGTGGCTACGACGGGATT
B13: GAGGUUG (DNA:RNA)
RNA: B1 RNA with U25G, G26A, C27G, U28G
DNA 1: CAATCTGAATTCCGGTCTCCC
DNA 2: TGGTGGCTACGACGGGATT
B14: UCCCCAC (DNA:RNA)
RNA: B1 RNA with G26C, U28C, U29C, U30A, G31C
DNA 1: CAATCTGAATTCCGGTCTCCC
DNA 2: TGGTGGCTACGACGGGATT
B15: CUACCCG (DNA:RNA)
RNA: B1 RNA with U25C, G26U, C27A, U28C, U29C, U30C
DNA 1: CAATCTGAATTCCGGTCTCCC
DNA 2: TGGTGGCTACGACGGGATT
B16: GUGUCAG (DNA:RNA)
RNA: B1 RNA with U25G, G26U, C27G, U29C, U30A
DNA 1: CAATCTGAATTCCGGTCTCCC
DNA 2: TGGTGGCTACGACGGGATT
B17: AUACAAG (DNA:RNA)
RNA: B1 RNA with U25A, G26U, C27A, U28C, U29A, U30A
DNA 1: CAATCTGAATTCCGGTCTCCC
DNA 2: TGGTGGCTACGACGGGATT
B18: CAAUGCG (DNA:RNA)
RNA: B1 RNA with U25C, G26A, C27A, U29G, U30C
DNA 1: CAATCTGAATTCCGGTCTCCC
DNA 2: TGGTGGCTACGACGGGATT
B19: GGGAUGA (DNA:RNA)
RNA: B1 RNA with U25G, C27G, U28A, U30G, G31A
DNA 1: CAATCTGAATTCCGGTCTCCC
DNA 2: TGGTGGCTACGACGGGATT
B20: CGCGCUU (DNA:RNA)
RNA: B1 RNA with U25C, U28G, U29C, G31U
DNA 1: CAATCTGAATTCCGGTCTCCC
DNA 2: TGGTGGCTACGACGGGATT

This experiment addresses T1, RBFOX1 RRM RbFoxmut (Fox-RRM*). Briefly: EMSA; HiTS-Eq, 1 nM pool, 10 min; buffer printed only for the single-RNA assays: 10 mM Tris pH 7.5, 150 mM NaCl, 3.4 mM EDTA, 0.001% NP-40, 30 C. The note with it: tags: His6 N-terminal (pET28a); label: 5' 32P. A digest of the protocol: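 These values rest on relative association constants, computed from read-count changes of each RNA species versus the control reaction and normalised to the cognate motif. Reads came from free RNA recovered by 8% native PAGE after purified RbFox RRM (wild type or mutant) at increasing concentrations was equilibrated for 10 min in 50 µL with 1 nM of a 5′-radiolabelled pool with 7 randomized nucleotides and DNA-annealed flanks.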
On the technique in general: A gel shift assay detects complexes by their altered migration in electrophoresis.
Consider B1, for which the binding signal was 0.179 KA relative to UGCAUGU.

Turning to B2, the binding signal is 0.142 KA relative to UGCAUGU.

For B3, the binding signal was 0.0824 KA relative to UGCAUGU.

For the molecule B4, the binding signal was 0.0789 KA relative to UGCAUGU.

On to B5, for which the binding signal was 0.578 KA relative to UGCAUGU.

As to B6, the binding signal was 0.0833 KA relative to UGCAUGU.

B7: the binding signal is 0.0996 KA relative to UGCAUGU.

With B8, the binding signal was 0.0949 KA relative to UGCAUGU.

On to B9, for which the binding signal was 0.371 KA relative to UGCAUGU.

As to B10, the binding signal is 0.104 KA relative to UGCAUGU.

Consider B11, for which the binding signal is 0.0689 KA relative to UGCAUGU.

For B12, the binding signal is 0.0771 KA relative to UGCAUGU.

As to B13, the binding signal is 0.552 KA relative to UGCAUGU.

With B14, the binding signal is 0.118 KA relative to UGCAUGU.

Turning to B15, the binding signal was 0.0609 KA relative to UGCAUGU.

As to B16, the binding signal was 0.137 KA relative to UGCAUGU.

On to B17, for which the binding signal is 0.0924 KA relative to UGCAUGU.

B18: the binding signal was 0.13 KA relative to UGCAUGU.

On to B19, for which the binding signal is 0.267 KA relative to UGCAUGU.

Take B20: the binding signal was 0.1 KA relative to UGCAUGU.
